# Bioassay records as filed in PubChem BioAssay.
# Rab9 promoter act – activates the Rab9 promoter; Huh7 Rab9 promoter-luciferase reporter, luminescence, 24 h; Potency, µM (series often up to 9.22 µM), without a hit: at the top dose activation, negative = inhibition, usual class: activators; actives 2.8% (n = 320,000); also: % of control where 0% means no effect; nearly all actives have a fitted effect of over 60% in size
#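 Stable Rab9-luc Huh7, 1500 cells/well, 2 h settle; cmpd in DMSO, 24 h, 37 °C/5% CO2; luciferase reagent 10 min RT; luminescence.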
# SMN2 splice up – increases expression of the SMN2 splice variant; HEK293 SMN2-luciferase splicing reporter, luminescence, 30-36 h; Potency, µM (series often up to 46.1 µM), for the others: at the highest dose activity change, positive = activation, actives largely listed as activators; actives 2.8% (n = 210,000); AID 1458; also: % of control where 0% means no effect; nearly all actives have a fitted effect of over 55% in size
#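 HEK293 cells carry an SMN2 […]–luciferase reporter in which exon 7 inclusion puts luciferase in frame. Cells were plated 10-12 h before compound addition, then incubated 30-36 h at 37C. ONE-Glo luminescence was read; sodium butyrate at 4.5 mM final served as control.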
# FLuc counter – firefly luciferase modulation, counter-screen for miR-21 project; actives 6.9% (n = 360,000); purified FLuc, Km substrates, luminescence inhibition; P08659; Potency, µM (titrated, usually from 57.5 µM), for the others: top-dose activity change, negative = inhibition, actives largely listed as inhibitors;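 also: plate controls were vehicle for no effect and reference inhibitor for full effect; nearly all actives have a fitted effect of over 55% in size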
# Target sequence (P08659 whole entry, looked up): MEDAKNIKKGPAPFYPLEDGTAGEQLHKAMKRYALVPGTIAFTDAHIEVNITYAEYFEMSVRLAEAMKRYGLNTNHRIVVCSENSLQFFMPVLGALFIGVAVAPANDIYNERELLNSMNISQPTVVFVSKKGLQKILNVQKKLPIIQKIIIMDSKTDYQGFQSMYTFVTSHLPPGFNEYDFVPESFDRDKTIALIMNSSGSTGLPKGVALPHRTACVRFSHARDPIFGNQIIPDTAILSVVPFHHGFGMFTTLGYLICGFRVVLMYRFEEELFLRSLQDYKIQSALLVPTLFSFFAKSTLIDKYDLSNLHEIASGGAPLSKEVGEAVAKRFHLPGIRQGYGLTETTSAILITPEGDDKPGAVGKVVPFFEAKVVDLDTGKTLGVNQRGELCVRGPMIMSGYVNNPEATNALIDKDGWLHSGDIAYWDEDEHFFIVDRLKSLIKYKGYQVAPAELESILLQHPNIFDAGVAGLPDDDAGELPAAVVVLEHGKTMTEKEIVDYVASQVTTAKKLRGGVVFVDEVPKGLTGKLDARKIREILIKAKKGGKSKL
#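 Biochemical qHTS of compounds, final roughly 60 µM downward over six points, against 10 nM purified firefly luciferase using Km concentrations of substrates (10 uM D-luciferin, 10 uM ATP) in Tris acetate pH 7.5 buffer; luminescence output.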
# ELG1 genotoxic – inducers of genotoxicity in HEK293T ELG1-luciferase cells. actives 1.3% (n = 330,000). Potency, µM (top dose mostly 46 µM), without a hit: at the highest dose activity change, positive = activation, most hits filed as activators. AID 504466. HEK293T ELG1-luciferase reporter, luminescence, 16 h; also: % of control where 0% means no effect; nearly all actives have a fitted effect of over 60% in size
#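 ELG1-luciferase HEK293T cells, 2,000/well; compound pinned in; 16 hr, 37 °C, 5% CO2; ONE-Glo, 30 min RT; luminescence on CCD imager.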
# ELG1 DNA repair – blocks ELG1-dependent DNA repair in HEK293T cells; actives 2.3% (n = 330,000); HEK293T ELG1-luciferase reporter, luminescence, 16 h; DNA damage induced by 5-fluorouridine; AID 504467; Potency, µM (titrated, usually from 46.1 µM), for the others: top-dose activity change, negative = inhibition, actives largely listed as inhibitors; also: % is scaled to controls: 0 for no effect and ±100 for the full control effect; nearly all actives have a fitted effect of over 55% in size
#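 Overnight (16 hr) co-exposure of 2,000 cells/well to 5-fluorouridine and compound at 37 °C preceded detection. Luciferase was quantified via ONE-Glo luminescence; loss of signal denotes inhibition.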
# NPC1 promoter act – NPC1 promoter activation; Huh7 NPC1 promoter luciferase reporter, 24 h; Potency, µM (highest dose often 9.22 µM), without a hit: top-dose activation, most hits filed as activators; actives 2.4% (n = 320,000); AID 485313; also: % of control where 0% means no effect; nearly all actives have a fitted effect of over 60% in size
#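 Huh7 cells stably carrying NPC1 promoter–luciferase, plated in Opti-MEM with 10% FBS for 2 h, were exposed to compound in DMSO for 24 h at 37 °C; luciferase reagent was added for 10 min and luminescence read.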
# * hit, by the source's call; u = inconclusive; x = no result shown; [ ] = dose if it differs, or a comment. The list is not random: actives were taken first. Their share in the collection is about 9.2%. Calls follow the shape of the dose curve; as a rule, active = well fitted curve in the direction sought with a large enough effect; inconclusive = small, poorly fitted or top-dose-only effect, or another doubt; inactive = no such curve, though single readings can be large; an effect the other way counts as inactive or inconclusive. Potency is read from the fitted curve at half-maximal effect.
SMILES,Rab9 promoter act,SMN2 splice up,FLuc counter,ELG1 genotoxic,ELG1 DNA repair,NPC1 promoter act
CCN(CC)CCSc1nnc2c3ccccc3n(Cc3ccccc3)c2n1,-11.9%,x,-14.5%,-8.6%,u,0.9%
COc1ccc(/C=C/C(=O)c2c(C)nc3ccccn23)cc1,3.55µM*,5.2%,7.57µM*,10.9%,u,u
COc1cc(CC(=O)Nc2nc(-c3ccccc3)c(C(C)=O)s2)cc(OC)c1OC,-9.0%,x,-0.4%,-10.0%,8.2µM*,-4.5%
CCOC(=O)C1CCN(c2ccc(-c3cccs3)nn2)CC1,3.5%,x,0.757µM*,u,u,21.8%
CC(=O)c1ccc(N2CCN(C(=O)C3CCN(S(=O)(=O)Cc4ccccc4)CC3)CC2)cc1,7.7%,x,-3.8%,-6.3%,18.4µM*,1.4%
NC(=O)c1ccc(NC(=O)Nc2ccc3c(c2)OCO3)cc1,u,x,23.9µM*,u,u,u
Nc1cccc(C(=O)OCC(=O)c2ccccc2)c1,3.55µM*,10µM*,1.35µM*,u,u,3.16µM*
Cc1ccc(N(CC(=O)N/N=C/c2cc(C)n(-c3ccccc3C)c2C)S(C)(=O)=O)cc1,2.6%,0.5%,16.9µM*,-1.5%,17.1%,-4.8%
Cc1ccc(O)c(NC(=S)NC(=O)/C=C/c2ccco2)c1,26.4%,29.7%,-0.9%,u,u,-7.4%
O=C(CCS(=O)(=O)c1ccccc1)N1CCN(c2ccccc2F)CC1,1.26µM*,x,10.7µM*,8.2µM*,u,1.78µM*
O=C(Nc1cccnc1)c1ccc(-c2ccccc2)cc1,u,-2.1%,2.39µM*,u,u,u
Cc1nn(CCC(=O)N2CCN(c3ccccc3)CC2)c(C)c1S(=O)(=O)N1CCCC1,x,x,-1.0%,x,x,x
O=C1NC(=Nc2ccccc2)S/C1=C\c1cccs1,3.16µM*,x,12µM*,u,u,3.16µM*
Cn1nnc(NC(=O)c2ccc3ccccc3c2)n1,27.5%,3.7%,15.1µM*,16.6%,u,12.2%
CCN(CC)S(=O)(=O)c1ccc(C(=O)N2CCN(CCN3C(=O)c4cccc5cccc(c45)C3=O)CC2)cc1,-7.6%,-11.1%,1.5%,1.5%,4.1%,-5.8%
O=C(Nc1cccc(/C=C/c2ccccn2)c1)c1ccc(-n2cncn2)c([N+](=O)[O-])c1,17.8%,x,23.9µM*,-41.7%,9.2µM*,-3.2%
Cc1ccc2nc(NC(=O)COc3ccc(F)cc3)sc2c1,x,x,1.8%,x,x,x
COc1ccc(C2C3=C(CCCC3=O)Nc3nc(-c4cc(OC)c(OC)c(OC)c4)nn32)cc1OC (stereo not given),-14.0%,8.91µM*,3.1%,20.6µM*,-16.7%,-1.6%
O=C(NC1=NCCS1)c1ccccc1Cl,4.4%,x,-18.9%,5.1%,14.8%,2.3%
C=C(C)C1CC=C(C)/C(=N/NC(=O)c2cccs2)C1 (stereo not given),u,u,4.78µM*,u,u,u
NC(C(=O)O)[C@H](O)C(=O)O (stereo not given in full),x,3.1%,x,x,x,x
NC(=O)N/N=C/c1ccccc1OC(=O)c1ccccc1Br,-2.1%,-23.2%,26.9µM*,-7.7%,-0.5%,-4.6%
O=C(CNC(=O)c1ccc(Br)o1)NCc1ccc(Cl)cc1Cl,-5.2%,x,-14.3%,11.1%,11.6%,-4.1%
Cc1ccsc1C(=O)OCc1cc(=O)n2ccsc2n1,1.41µM*,x,10.7µM*,u,u,2.51µM*
O=c1c2ccccc2nc2sc3ccccc3n12,3.98µM*,14.1µM*,5.36µM*,u,u,3.98µM*
SMILES,Rab9 promoter act,SMN2 splice up,FLuc counter,ELG1 genotoxic,ELG1 DNA repair,NPC1 promoter act
O=C(O)c1ncn(Cc2ccc(Br)cc2)c1C(=O)O,0.0%,11.4%,-9.7%,0.9%,-6.0%,-2.7%
COc1ccc(/C=C/C(=O)c2c(O)c(OC)c3occc3c2OC)cc1,-1.1%,x,u,-4.6%,2.9%,-6.4%
CCC(=O)Nc1ccc2c(c1)ncn2-c1ccccc1,u,u,15.1µM*,u,u,u
CCOC(=O)CN(C(=O)c1snc(C(N)=O)c1N)C(C(=O)NC1CCCCC1)c1ccc(F)cc1 (stereo not given),-4.3%,x,-1.8%,7.4%,2.8%,1.0%
Cc1cc(C)cc(NC(=O)Cn2c(SCc3cc(C)ccc3C)nc3ccncc32)c1,11.5%,-3.8%,-1.4%,15.5%,u,10.2%
Cc1ccc(CN2CCCn3nc(C(=O)NCC(C)c4ccccc4)cc3C2=O)cc1 (stereo not given),x,x,-3.9%,x,x,x
C/C(=C\C(=O)c1ccccc1)Nc1ccc2c(c1)OCO2,3.98µM*,22.4µM*,3.79µM*,u,u,2.82µM*
COc1cccc(C=Nc2ccc3c(c2)OCCO3)c1O,-0.7%,18.8%,19µM*,u,u,7.4%
C=CCOc1ccccc1CN1CCN(CCc2ccccc2)C(CCO)C1 (stereo not given),-0.8%,x,-1.5%,-8.1%,-4.1%,-0.7%
COc1ccc2o/c(=N\O)c(C(=O)Nc3ccccc3OC)cc2c1,-1.8%,22.5%,u,-2.8%,20.7%,-0.8%
CSCCNC(=O)c1cccc(Cl)c1,-0.5%,-9.8%,1.2%,-0.1%,17.0%,-2.1%
CC(=O)c1ccc(N2CCN(C(C)C(=O)NC3CCCc4ccccc43)CC2)cc1 (stereo not given),-5.8%,-32.9%,1.0%,-4.2%,-12.3%,-0.8%
CC(=O)Nc1ccc(S(=O)(=O)NC2=C(N3CCN(c4ccc(F)cc4)CC3)C(=O)c3ccccc3C2=O)cc1,-32.7%,-6.8%,-10.1%,-39.0%,8.2µM*,-20.5%
COc1ccc(CNC(=O)Nc2ccccc2)cc1,3.55µM*,x,19µM*,u,u,u
COc1ccc(OC)c(CCNC(=O)c2cc3c(=O)oc4ccc(C)cc4c3s2)c1,x,-0.7%,-1.5%,x,x,x
COc1ccc(NC(=O)CCN2C(=O)C3C4CCC(C4)C3C2=O)cc1 (stereo not given),0.1%,-8.2%,-10.0%,-0.4%,u,5.1%
O=S1(=O)NC(=NCCc2ccccn2)c2ccccc21,-3.1%,7.7%,0.0%,-3.7%,-12.3%,0.4%
CN(C)S(=O)(=O)c1cccc(NC(=O)c2ccc3c(c2)OCCO3)c1,u,x,9.53µM*,-0.4%,u,3.16µM*
